Experiment [1] has as its target Nuclear respiratory factor 1 (Homo sapiens) (UniProt Q16656). As to the kind of experiment: ATG_NRF1_CIS: Attagene CIS-FACTORIAL HepG2 Assay for human Nuclear Respiratory Factor 1 (NRF1) Orphan Gene (AID 2282987). The following applies: HepG2 NRF1 cis-element reporter, Attagene multiplex; actives raise or lower the signal. The procedure, abridged:
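Cells (HepG2, transient MRTU transfection) are exposed to compound for 24 h, then RNA isolated and reporter mRNA amplified and fluorescently labelled. Fragments are separated by capillary electrophoresis; signal change is fitted bidirectionally relative to DMSO.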

Experiment [2] is described as follows: ATG_NFI_CIS: Attagene CIS-FACTORIAL HepG2 Assay for human Nuclear Factor I (NFI) (AID 2282989). Conditions: HepG2 cis-regulatory reporter, NFI response element transcription; actives raise or lower the signal. The procedure, abridged: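 HepG2, transient MRTU, 24 h exposure; RNA→cDNA→PCR→FAM label→HpaI→CE fluorescence. Bidirectional fit, DMSO = baseline.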
For experiment [3], the target named is Myc proto-oncogene protein (Homo sapiens) (UniProt P01106). The experiment in a line: ATG_Myc_CIS: Attagene CIS-FACTORIAL HepG2 Assay for human Myelocytomatosis (Myc) Proto-Oncogene Transcription Factor (AID 2282990). Conditions: HepG2, Attagene cis-reporter transcription factor activity; actives raise or lower the signal. The procedure, abridged: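 After 24 h chemical treatment of HepG2 cells carrying multiplexed cis-regulated reporter constructs, reporter transcripts quantified by RT-PCR and capillary electrophoresis of fluorescent fragments. Gain or loss fitted against DMSO baseline.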
Chain of Myc proto-oncogene protein (Homo sapiens) (P01106 whole entry, looked up, the tested form may be a part): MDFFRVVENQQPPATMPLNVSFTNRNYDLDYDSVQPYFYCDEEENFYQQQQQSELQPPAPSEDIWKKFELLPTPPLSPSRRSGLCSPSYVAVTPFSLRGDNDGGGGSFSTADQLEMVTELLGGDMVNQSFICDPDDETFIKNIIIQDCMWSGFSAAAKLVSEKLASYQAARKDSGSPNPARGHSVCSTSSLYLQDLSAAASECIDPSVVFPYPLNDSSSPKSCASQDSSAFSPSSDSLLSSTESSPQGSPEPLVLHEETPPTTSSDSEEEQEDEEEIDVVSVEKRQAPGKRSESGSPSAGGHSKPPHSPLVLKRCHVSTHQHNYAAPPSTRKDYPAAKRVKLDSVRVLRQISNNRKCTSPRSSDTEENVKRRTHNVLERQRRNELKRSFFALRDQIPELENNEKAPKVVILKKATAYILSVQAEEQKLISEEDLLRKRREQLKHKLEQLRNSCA

Experiment [4] in a line: ATG_NF_kB_CIS: Attagene CIS-FACTORIAL HepG2 Assay for human Nuclear Factor Kappa B (NF-kB) (AID 2282991). The following applies: HepG2 Attagene cis-factorial NF-kB reporter mRNA; actives raise or lower the signal. The procedure, abridged:
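Measures mRNA induction of an NF-kB-responsive cis-element reporter in HepG2 cells transfected with multiple reporter units, sampled 24 h post-dosing; quantified by fluorescence after RT-PCR and capillary electrophoresis, fitted for activation or inhibition against DMSO.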

Experiment [5] is described as follows: ATG_NRF2_ARE_CIS: Attagene CIS-FACTORIAL HepG2 Assay for human Nuclear Factor Erythroid 2 Related Factor 2 (NFR2) response to Antioxidant Response Elements (ARE) (AID 2282992). The following applies: HepG2 Attagene ARE/NRF2 reporter, transcription factor activity; actives raise or lower the signal. The procedure, abridged:
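Endogenous transcription factor activity read out as reporter transcript levels (RT-PCR plus capillary electrophoresis, fluorescence) in transiently transfected HepG2 cells. Measured at 24 h after dosing; gain or loss of signal fitted versus DMSO.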

Experiment [6] in a line: ATG_Oct_MLP_CIS: Attagene CIS-FACTORIAL HepG2 Assay for human Octamer-Binding Transcription Factor (Oct) (AID 2282993). Conditions: HepG2 Attagene cis-factorial Oct reporter, mRNA; actives raise or lower the signal. The procedure, abridged: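 Multiplexed cis-reporter assay in human liver HepG2 cells, 24 h incubation. Reporter RNA amplified and labelled, then resolved by capillary electrophoresis; DMSO serves as negative control and baseline.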

For experiment [7], the target named is Cellular tumor antigen p53 (Homo sapiens) (UniProt P04637). The experiment in a line: ATG_p53_CIS: Attagene CIS-FACTORIAL HepG2 Assay for human p53 Transcription Factor (AID 2282994). Conditions: HepG2 p53 cis-element reporter, Attagene mRNA; actives raise or lower the signal. The procedure, abridged: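 Endogenous p53 activity read in transiently transfected HepG2 from a cis-element-driven reporter transcript after 24 h exposure. RNA reverse-transcribed, PCR-amplified, fluorescently labelled and sized by capillary electrophoresis; gain or loss fitted against DMSO baseline.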
Chain of Cellular tumor antigen p53 (Homo sapiens) (P04637 whole entry, looked up): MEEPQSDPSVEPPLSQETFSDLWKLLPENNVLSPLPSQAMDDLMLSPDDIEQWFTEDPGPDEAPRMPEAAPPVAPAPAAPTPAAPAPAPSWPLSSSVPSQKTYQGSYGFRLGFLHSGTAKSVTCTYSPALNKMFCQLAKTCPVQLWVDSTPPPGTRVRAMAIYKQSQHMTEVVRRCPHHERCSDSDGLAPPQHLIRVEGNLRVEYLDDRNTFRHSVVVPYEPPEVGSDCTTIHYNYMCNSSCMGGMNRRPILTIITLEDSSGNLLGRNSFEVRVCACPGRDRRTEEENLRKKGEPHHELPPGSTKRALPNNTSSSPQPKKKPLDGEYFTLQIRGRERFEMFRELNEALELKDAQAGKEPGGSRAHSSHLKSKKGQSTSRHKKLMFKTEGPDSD

Experiment [8] addresses human Peroxisome Proliferator-activated Receptor alpha (PPARa), PPARA (gene 5465) (UniProt Q07869). As to the kind of experiment: ATG_PPARa_TRANS: Attagene TRANS-FACTORIAL HepG2 Assay for human Peroxisome Proliferator-activated Receptor alpha (PPARa) (AID 2283001; active = hit-call score of the fitted dose curve at least 0.9, where 1 is the maximum). The procedure, abridged: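 Transfected HepG2 cells treated with test chemical for 24 h. RNA isolated, reverse-transcribed with oligo(dT), PCR-amplified, FAM-labelled and HpaI-digested. Fragments sized by capillary electrophoresis; gain-of-signal fit relative to DMSO.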

Experiment [9] concerns the target Peroxisome proliferator-activated receptor gamma (Homo sapiens) (UniProt P37231). As to the kind of experiment: ATG_PPARg_TRANS: Attagene TRANS-FACTORIAL HepG2 Assay for human Peroxisome Proliferator-activated Receptor-gamma (PPARg) (AID 2283007; active = hit-call score of the fitted dose curve at least 0.9, where 1 is the maximum). The procedure, abridged: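 Gain-of-signal endpoint relative to DMSO, derived from reporter mRNA levels quantified by RT-PCR and capillary electrophoresis. Cells were HepG2 transiently expressing a chimeric NR-Gal4 construct with GAL4-UAS reporters, exposed to chemicals for 24 h.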

The target of experiment [10] is human Retinoic Acid Receptor beta (RARb), RARB (gene 5915) (UniProt P10826). The experiment in a line: ATG_RARb_TRANS: Attagene TRANS-FACTORIAL HepG2 Assay for human Retinoic Acid Receptor beta (AID 2283004; active = hit-call score of the fitted dose curve at least 0.9, where 1 is the maximum). The essentials: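 HepG2 cells transiently transfected with multiplexed GAL4-UAS reporter units expressing chimeric NR–Gal4 fusions; 24 h compound exposure. Reporter mRNA quantified by RT-PCR, 6-FAM labelling, HpaI digestion and capillary electrophoresis; gain-of-signal fitted against DMSO baseline.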
Chain of human Retinoic Acid Receptor beta (RARb), RARB (gene 5915) (P10826 whole entry, looked up, the tested form may be a part): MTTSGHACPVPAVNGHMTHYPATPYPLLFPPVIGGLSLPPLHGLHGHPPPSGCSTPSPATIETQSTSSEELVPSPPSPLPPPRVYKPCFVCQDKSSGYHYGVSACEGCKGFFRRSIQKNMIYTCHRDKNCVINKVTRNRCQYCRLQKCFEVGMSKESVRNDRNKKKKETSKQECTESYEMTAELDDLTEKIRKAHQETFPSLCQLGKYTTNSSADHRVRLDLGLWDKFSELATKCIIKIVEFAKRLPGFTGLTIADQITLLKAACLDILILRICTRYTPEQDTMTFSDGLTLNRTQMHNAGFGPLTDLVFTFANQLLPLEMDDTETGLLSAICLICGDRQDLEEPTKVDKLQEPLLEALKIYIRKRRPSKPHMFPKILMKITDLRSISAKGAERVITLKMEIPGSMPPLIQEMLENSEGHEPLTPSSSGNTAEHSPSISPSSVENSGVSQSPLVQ

Experiment [11] deals with Retinoic acid receptor alpha (Homo sapiens) (UniProt P10276). As to the kind of experiment: ATG_RARa_TRANS: Attagene TRANS-FACTORIAL HepG2 Assay for human Retinoic Acid Receptor alpha (RARa) (AID 2283005; active = hit-call score of the fitted dose curve at least 0.9, where 1 is the maximum). The essentials:
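Reporter transcripts, measured by RT-PCR with fluorescent labeling and capillary electrophoresis after 24 h dosing, reflect activity of an exogenous human RARa–GAL4 fusion in transiently transfected HepG2. Fitted for increase relative to DMSO.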

The target in experiment [12] is Nuclear receptor subfamily 1 group I member 2 (Homo sapiens) (UniProt O75469). As to the kind of experiment: ATG_PXR_TRANS: Attagene TRANS-FACTORIAL HepG2 Assay for human Pregnane X Receptor (PXR) (AID 2283008; active = hit-call score of the fitted dose curve at least 0.9, where 1 is the maximum). The essentials:
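Transactivation by exogenous PXR–GAL4 fusion measured as reporter transcript induction after 24 h compound treatment of transfected human HepG2 cells. Read-out via RT-PCR and capillary electrophoresis of labelled fragments, fitted upward relative to DMSO.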

Experiment [13] concerns the target human Peroxisome Proliferator-activated Receptor delta (PPARd), PPARD (gene 5467) (UniProt Q03181). As to the kind of experiment: ATG_PPARd_TRANS: Attagene TRANS-FACTORIAL HepG2 Assay for human Peroxisome Proliferator-activated Receptor delta (PPARd) (AID 2283002; active = hit-call score of the fitted dose curve at least 0.9, where 1 is the maximum). The procedure, abridged: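 Read-out is induced reporter mRNA, quantified by RT-PCR with fluorescent labelling and capillary electrophoresis after 24 h dosing. Cells are HepG2 transiently carrying multiple GAL4-UAS reporter units driven by exogenous NR-GAL4 chimeras; DMSO serves as baseline.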

Records with an inconclusive call do not appear. Calls of active or inactive are those of the source. Rule for the calls, unless noted: active = hit-call score of the fitted dose curve at least 0.9, where 1 is the maximum; inactive = score below 0.9.

Chain of Retinoic acid receptor alpha (Homo sapiens) (P10276 whole entry, looked up, the tested form may be a part): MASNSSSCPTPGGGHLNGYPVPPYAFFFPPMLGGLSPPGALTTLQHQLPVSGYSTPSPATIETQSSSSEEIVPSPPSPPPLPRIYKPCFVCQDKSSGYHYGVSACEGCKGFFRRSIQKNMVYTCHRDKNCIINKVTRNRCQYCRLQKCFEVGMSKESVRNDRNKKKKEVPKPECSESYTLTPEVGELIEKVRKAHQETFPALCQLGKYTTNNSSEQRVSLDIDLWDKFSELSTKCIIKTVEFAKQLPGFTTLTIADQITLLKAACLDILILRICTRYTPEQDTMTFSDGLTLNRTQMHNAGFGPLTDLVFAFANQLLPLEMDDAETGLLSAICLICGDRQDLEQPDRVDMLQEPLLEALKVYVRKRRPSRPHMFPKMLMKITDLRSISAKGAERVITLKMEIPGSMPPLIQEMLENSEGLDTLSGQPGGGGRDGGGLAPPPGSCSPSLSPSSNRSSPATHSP
Chain of Peroxisome proliferator-activated receptor gamma (Homo sapiens) (P37231 whole entry, looked up, the tested form may be a part): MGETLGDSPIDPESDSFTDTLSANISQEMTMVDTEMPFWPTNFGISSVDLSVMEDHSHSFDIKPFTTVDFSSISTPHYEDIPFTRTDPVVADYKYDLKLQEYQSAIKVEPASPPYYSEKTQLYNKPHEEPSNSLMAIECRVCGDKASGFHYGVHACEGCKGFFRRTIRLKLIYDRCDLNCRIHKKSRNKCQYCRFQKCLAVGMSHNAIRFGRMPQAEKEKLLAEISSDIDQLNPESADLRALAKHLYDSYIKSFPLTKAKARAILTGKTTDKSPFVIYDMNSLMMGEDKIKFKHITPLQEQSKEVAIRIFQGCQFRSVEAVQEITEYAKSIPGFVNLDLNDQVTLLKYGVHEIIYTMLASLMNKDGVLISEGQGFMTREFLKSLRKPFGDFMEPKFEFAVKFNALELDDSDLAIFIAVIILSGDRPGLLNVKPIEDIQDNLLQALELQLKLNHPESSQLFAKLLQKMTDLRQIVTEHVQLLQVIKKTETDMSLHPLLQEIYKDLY
Chain of human Peroxisome Proliferator-activated Receptor alpha (PPARa), PPARA (gene 5465) (Q07869 whole entry, looked up, the tested form may be a part): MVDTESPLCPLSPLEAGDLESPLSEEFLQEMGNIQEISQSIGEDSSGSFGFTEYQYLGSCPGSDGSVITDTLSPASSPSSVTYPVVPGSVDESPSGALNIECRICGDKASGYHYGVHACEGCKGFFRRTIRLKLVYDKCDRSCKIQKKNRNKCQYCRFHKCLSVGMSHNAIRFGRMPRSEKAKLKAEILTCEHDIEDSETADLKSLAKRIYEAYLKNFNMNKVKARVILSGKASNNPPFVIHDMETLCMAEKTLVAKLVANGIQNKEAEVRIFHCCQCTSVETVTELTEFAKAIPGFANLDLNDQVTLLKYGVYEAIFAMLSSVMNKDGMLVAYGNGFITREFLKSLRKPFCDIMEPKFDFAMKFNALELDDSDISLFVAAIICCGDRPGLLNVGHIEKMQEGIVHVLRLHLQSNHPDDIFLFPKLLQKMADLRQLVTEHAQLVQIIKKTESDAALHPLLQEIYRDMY
Chain of Nuclear receptor subfamily 1 group I member 2 (Homo sapiens) (O75469 whole entry, looked up, the tested form may be a part): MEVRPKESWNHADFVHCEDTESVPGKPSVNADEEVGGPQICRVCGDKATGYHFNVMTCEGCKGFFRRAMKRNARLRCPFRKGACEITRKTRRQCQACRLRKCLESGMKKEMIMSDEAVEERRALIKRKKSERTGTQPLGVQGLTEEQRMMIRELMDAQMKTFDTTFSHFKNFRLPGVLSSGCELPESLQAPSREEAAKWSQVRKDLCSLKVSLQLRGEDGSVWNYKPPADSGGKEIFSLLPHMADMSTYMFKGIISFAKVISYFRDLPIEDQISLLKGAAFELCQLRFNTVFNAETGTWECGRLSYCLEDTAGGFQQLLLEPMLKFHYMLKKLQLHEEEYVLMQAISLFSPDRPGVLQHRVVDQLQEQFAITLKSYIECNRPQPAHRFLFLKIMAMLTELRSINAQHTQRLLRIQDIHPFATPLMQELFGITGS
Chain of human Peroxisome Proliferator-activated Receptor delta (PPARd), PPARD (gene 5467) (Q03181 whole entry, looked up, the tested form may be a part): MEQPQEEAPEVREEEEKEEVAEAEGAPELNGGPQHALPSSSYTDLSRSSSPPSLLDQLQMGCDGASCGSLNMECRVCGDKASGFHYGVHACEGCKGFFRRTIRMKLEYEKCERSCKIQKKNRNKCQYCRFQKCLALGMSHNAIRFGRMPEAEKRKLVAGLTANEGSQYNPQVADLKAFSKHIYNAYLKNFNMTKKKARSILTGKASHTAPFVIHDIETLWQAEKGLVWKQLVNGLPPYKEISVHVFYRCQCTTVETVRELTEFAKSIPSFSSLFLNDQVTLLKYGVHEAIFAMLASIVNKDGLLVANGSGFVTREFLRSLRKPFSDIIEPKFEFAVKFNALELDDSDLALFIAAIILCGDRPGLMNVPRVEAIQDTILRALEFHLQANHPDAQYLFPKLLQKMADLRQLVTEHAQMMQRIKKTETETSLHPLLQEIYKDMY
Chain of Nuclear respiratory factor 1 (Homo sapiens) (Q16656 whole entry, looked up, the tested form may be a part): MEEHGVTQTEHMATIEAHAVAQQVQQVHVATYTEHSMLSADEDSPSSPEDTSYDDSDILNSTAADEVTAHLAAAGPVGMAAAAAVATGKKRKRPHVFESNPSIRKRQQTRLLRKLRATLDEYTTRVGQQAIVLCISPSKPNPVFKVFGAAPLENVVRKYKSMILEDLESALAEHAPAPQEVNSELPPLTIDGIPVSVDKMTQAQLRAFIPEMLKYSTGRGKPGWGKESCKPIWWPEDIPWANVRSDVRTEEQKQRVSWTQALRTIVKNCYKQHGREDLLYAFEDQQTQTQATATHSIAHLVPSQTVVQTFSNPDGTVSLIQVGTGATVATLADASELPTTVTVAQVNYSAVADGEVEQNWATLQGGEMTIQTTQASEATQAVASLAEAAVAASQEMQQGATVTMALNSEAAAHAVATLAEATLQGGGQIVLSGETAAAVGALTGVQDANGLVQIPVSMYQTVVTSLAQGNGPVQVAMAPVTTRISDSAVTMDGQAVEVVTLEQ

`CC(=[OH+])/C=C(/C)[O-].CC(=[OH+])/C=C(/C)[O-].CC(=[OH+])/C=C(/C)[O-].[Fe]`: the compound was classed as inactive in [1], in experiment [2], in experiment [3], in experiment [4], in experiment [6] and in experiment [7]. In addition, the outcome in experiment [8] and in [9] was inactive. Further, the AC50 (usually the midpoint of the concentration-response curve, whichever way the signal moves) in experiment [5] was 16.9 µM (active).
With `CC(C)OC(=O)Nc1ccccc1`, the compound was called inactive in [1], in experiment [2], in experiment [3], in [4], in experiment [5] and in experiment [6]. For the same compound, the result in experiment [7], in experiment [10], in [11], in [9] and in experiment [12] was inactive.
For `C=CC(=O)N(C)C`, the compound was classed as inactive in experiment [1], in experiment [2], in experiment [3], in experiment [4], in experiment [5] and in experiment [6]. In addition, the compound was classed as inactive in experiment [7], in experiment [13], in experiment [9] and in experiment [12].
As for `CCC(C)c1cccc(C(C)CC)c1O` (stereo not drawn), the compound was called inactive in [1], in experiment [2], in experiment [3], in [4], in [6] and in experiment [7]. Further, the compound was called inactive in experiment [13], in [10], in experiment [11] and in experiment [9]. The AC50 in experiment [5] was 18 µM (active); in experiment [12], 4.53 µM (active).
In the case of `CNC`, the outcome in experiment [1], in experiment [2], in experiment [3], in [4], in experiment [5] and in [6] was inactive. Further, the compound was classed as inactive in experiment [7] and in experiment [13].
Consider `CC(C)C1CCC(Cc2ccc(Cl)cc2)C1(O)Cn1cncn1` (stereo not drawn), for which the compound was called inactive in experiment [1], in experiment [2], in experiment [3], in [4], in experiment [6] and in [10]. Also, the compound was classed as inactive in [11] and in [9]. Further, the AC50 in experiment [5] was 13.2 µM (active); in [7], 11 µM (active); in [12], 1.79 µM (active).
With `CNC(=O)O/N=C/C(C)(C)S(C)=O` (stereo not drawn), the compound was classed as inactive in experiment [1], in experiment [2], in [3], in [4], in experiment [6] and in [7]. Moreover, the compound was classed as inactive in experiment [8], in experiment [10] and in [12]. The AC50 in [5] was 55.1 µM (active); in experiment [9], 41.1 µM (active).
As to `CN(CCCC(=O)c1cccnc1)N=O`, the compound was classed as inactive in [1], in experiment [2], in experiment [3], in experiment [4], in experiment [5] and in experiment [6]. The compound was classed as inactive in experiment [7], in experiment [8], in [13] and in experiment [12].
As for `O=C(CCl)CCl`, the AC50 was 56 µM (active) in experiment [1]; 33.4 µM (active) in experiment [4]; 8.44 µM (active) in experiment [5]; 26.1 µM (active) in experiment [6]; 58.6 µM (active) in experiment [7]. Further, the result in experiment [2], in experiment [3], in experiment [8], in experiment [9] and in experiment [12] was inactive.
In the case of `COS(=O)(=O)c1ccc(C)cc1`, the result in experiment [1], in [2], in [3], in experiment [4], in [5] and in [6] was inactive. Also, the compound was classed as inactive in [7], in experiment [8], in [13] and in [12].
`Nc1ccc(Cl)cc1C(=O)c1ccccc1`: the result in experiment [1], in experiment [2], in experiment [3], in experiment [4], in [5] and in experiment [6] was inactive. For the same compound, the call in experiment [7], in experiment [8] and in experiment [13] was inactive. Moreover, the AC50 in [9] is 25.8 µM (active); in experiment [12], 10.5 µM (active).

Values taken from PubChem BioAssay (EPA / NIEHS).
